# In the supplement of paper PMC3334620:
# Whole data set: some 33,000 sequences, median “E-score (-0.5 to 0.5)” near -0.0059, cut for the highest 2% near 0.26. Shown is part of a subset that was picked to be rich in the highest values.
# Molecular target: T1, Cin5 (UniProt P40917)
# T1 sequence: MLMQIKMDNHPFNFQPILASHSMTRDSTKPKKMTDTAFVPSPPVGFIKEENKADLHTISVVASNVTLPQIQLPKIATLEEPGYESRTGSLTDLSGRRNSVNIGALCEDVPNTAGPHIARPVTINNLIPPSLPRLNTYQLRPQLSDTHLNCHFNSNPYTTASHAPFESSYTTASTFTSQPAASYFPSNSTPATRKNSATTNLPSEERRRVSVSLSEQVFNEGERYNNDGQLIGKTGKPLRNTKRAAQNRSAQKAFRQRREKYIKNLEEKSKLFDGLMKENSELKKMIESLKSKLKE
# Assay: PBM E-score (8-mer binding enrichment) (E-score (-0.5 to 0.5)); higher = stronger / more preferred TF binding
# Conditions: protein concentration: 100 nM; construct: GST-full length
# How it was run: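 Using PURExpress in vitro transcription/translation, GST-tagged yeast transcription factors were made in full-length or DNA-binding-domain form. These were applied at about 100-200 nM to double-stranded universal all-10-mer Agilent arrays, and bound protein was detected with fluorescent anti-GST. Scans were normalised with masliner before the Universal PBM Analysis Suite assigned E-scores to ungapped eight-base words pooled with their reverse complements.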
row,Sequence,PBM E-score
1,CCACAACG,-0.153
2,CTTATCTC,0.0536
3,ACTACTAA,0.177
4,AACATTAG,-0.0325
5,GAACTCAC,-0.014
6,GGCCATAA,0.0497
7,ATTAATTC,0.238
8,AAAAGGAC,0.0428
9,ATACTGAT,0.283
10,AATGGCTA,0.274
11,CCTTAACG,-0.0146
12,ATATATAT,0.146
13,ATAGCCAC,-0.0146
14,CCAGATTA,0.225
15,GTACAGCA,-0.134
16,ACCACAGT,0.181
17,ACCGAAGA,0.0871
18,GTAATTTA,0.27
19,ACCAGATC,-0.0659
20,GCTTACTA,0.388
21,ACAAATTG,0.248
22,AGTTCCGA,0.123
23,CACATAAA,0.183
24,ACTCCTGG,-0.216
25,CATGGCGA,-0.0534

row,Sequence,PBM E-score
1,AGCAAGCT,-0.156
2,TTTATAAA,0.259
3,TTAATTAA,0.183
4,GAATTCTC,0.0994
5,AAGGGAGT,-0.285
6,ATTACGGC,0.181
7,AATATAGG,0.317
8,ATCACAGA,-0.0171
9,CTGATGTC,0.184
10,AGTTTCTG,0.0528
11,GATGCAAC,-0.0342
12,TAAGAAGA,0.122
13,ACGGCAAA,0.0612
14,CAGTATGC,0.0107
15,ACTGGGAT,0.0399
16,GTTATATA,0.271
17,AATCATCC,0.227
18,ACGGTGCA,-0.139
19,ACTAATAG,0.277
20,ATGAATGG,0.301
21,GATTACGC,0.301
22,TTAAGTAA,0.423
23,TACATACA,0.238
24,ATTGTTTG,0.168
25,ATAGATAA,0.267

row,Sequence,PBM E-score
1,AAAGTGAT,-0.00439
2,CGGGCGTA,-0.132
3,AATGCGGC,-0.00913
4,ACAACTTG,0.0528
5,AACGATGT,0.0581
6,ACTATGTG,0.0904
7,CCGGAACA,0.145
8,AATCTCAA,0.184
9,ATCTAATG,-0.00795
10,ACAGACAA,0.28
11,CACCTTGA,0.00105
12,ATTGCGTC,0.128
13,GTGGAGGA,-0.0744
14,CAAGCGCC,-0.291
15,CTGCTTTC,0.058
16,TGGTAACA,-0.0163
17,AACTCCCT,-0.142
18,CTGCTTCA,-0.153
19,AATGGTAA,0.233
20,CAATCTCG,0.0199
21,ACTATAAT,0.27
22,ATAAGACA,0.105
23,CATATGTA,0.172
24,ATATTAAC,0.28
25,CTGGAGAA,-0.202

row,Sequence,PBM E-score
1,GTGTAATA,0.193
2,ATCCGCGC,-0.0165
3,ACTATTTC,0.228
4,AATAAGCG,0.109
5,CGTGCGGC,-0.139
6,ATTGGGTC,0.13
7,TAACGGAA,0.322
8,ATTTTGTA,0.286
9,ATCACTGC,0.0947
10,ATCCGCGA,0.015
11,CTAAGGCA,-0.173
12,AACCCAGA,-0.0895
13,ATTCTTCG,0.138
14,AATATTAC,0.294
15,GGATATTA,0.143
16,AATATCGA,0.326
17,ATATACAA,0.266
18,GTAATATA,0.323
19,ATTTGTAG,0.136
20,ATGGAATA,0.322
21,AGATGATA,0.212
22,AGAAGATA,0.188
23,TAATGAAA,0.203
24,CTTCGTAA,0.0958
25,GAAATCAA,0.167

row,Sequence,PBM E-score
1,CGACATAG,0.00383
2,ACTTTACG,0.119
3,ACCTACTC,0.0706
4,CCGTAAAC,0.072
5,ACAACCTA,0.0123
6,CGGTGGTC,-0.098
7,TAATCAAA,0.329
8,CTCTGAGC,-0.2
9,CGGAGTGA,0.0979
10,CTATCATA,0.21
11,AGTAATAG,0.279
12,ATAGATAG,0.0352
13,CCCATATA,0.178
14,GGGCGGTA,-0.169
15,AATACCTC,0.0347
16,CTAATCAG,0.14
17,GGGAGCCC,-0.419
18,CGATGTAA,0.102
19,CTATAATA,0.114
20,GTTGCTTA,0.338
21,ACAATATA,0.269
22,AGAGGACC,-0.22
23,CGTATGAA,0.188
24,CTCAGATC,0.0619
25,AATACATG,0.195

row,Sequence,PBM E-score
1,GAGCCACC,-0.354
2,CGATATGA,0.0193
3,CTACGTAA,0.24
4,CCTATCTC,0.0294
5,CGAAGTAG,0.00111
6,TATGTAAA,0.286
7,ACGGCAAT,0.273
8,ATGTAATG,0.193
9,GGACACCC,-0.226
10,ATACATAC,0.0724
11,AACATACT,0.0533
12,AAATAGAT,0.297
13,ATTATTCG,0.288
14,ATCGTAAG,0.159
15,CTAGCTTA,0.256
16,GAACTCCA,0.0209
17,ACCAATAC,0.104
18,ACGGGCAT,-0.0832
19,CTCCGCTA,-0.116
20,CCCTGCAA,-0.132
21,AACCAATA,0.214
22,ATTTCCCA,0.165
23,TAAGCACA,0.314
24,GTTCAGTA,0.0391
